# Values of other authors as cited in PubChem BioAssay AID977610.
# Screen size: about 3,600 compounds; about 3,600 (100%) were called active. Cut-off not given; nearly all actives show Ki up to about 18000 µM. So high a share suggests a set chosen from earlier hits. The list shows a part of the results.
# Test: PubChem AID 977610
# Conditions: PDB protein-ligand complexes, literature Ki
compound,measurement,setting,value
O=C(c1ccc(F)c(F)c1Nc1ccc(I)cc1F)N1CC(O)([C@@H]2CCCCN2)C1,Ki,"protein: Dual specificity mitogen-activated protein kinase kinase 1, PDB entry 4lmn",5e-05 µM (active)
ON1CC=CCC1=S,Ki,"protein: Carbonic anhydrase 2 (H94D mutation), PDB entry 4jss",500 µM (active)
CC(C)(C)n1nc(-c2cccc3ccccc23)c2c(N)ncnc21,Ki,"protein: Aminoglycoside 3'-phosphotransferase AphA1-IAB, PDB entry 4gkh",21.5 µM (active)
C[C@H](C[P+](O)(O)[C@H](Cc1ccccc1)NC(=O)[C@H](N)Cc1nn[nH]n1)C(=O)N[C@@H](C)C(N)=O,Ki,"protein: ANGIOTENSIN-CONVERTING ENZYME, PDB entry 4bxk",0.0112 µM (active)
CC(=O)N[C@@H](CC(=O)O)C(=O)N[C@@H](Cc1ccccc1)[P+](O)(O)C[C@@H](C)C(=O)N[C@@H](C)C(N)=O,Ki,"protein: Angiotensin Converting Enzyme N domain glycsoylation mutant (Ndom389), PDB entry 3nxq",0.007 µM (active)
CC(=O)N[C@@H](CC(C)C)C(=O)N[C@H](C(=O)N[C@@H](Cc1ccccc1)C(=O)N[C@]1(C)CCCCCC/C=C/CCC[C@@](C)(C(=O)N[C@@H](CO)C(=O)N[C@@H](C)C(=O)N[C@@H](C)C(=O)O)NC(=O)[C@H](CC2CCC2)NC(=O)[C@H](CCC(N)=O)NC(=O)[C@H](C)NC(=O)[C@H](Cc2c[nH]c3ccccc23)NC(=O)[C@H](Cc2ccc(O)cc2)NC(=O)[C@H](CCC(=O)O)NC1=O)[C@@H](C)O,Ki,"protein: Protein Mdm4, PDB entry 4n5t",0.007 µM (active)
CS[C@H](CCCC1C(=O)NC(N)NC1N)c1ccc(C(=O)N[C@@H](CCC(=O)O)C(=O)O)cc1 (stereo partly specified),Ki,"protein: Trifunctional purine biosynthetic protein adenosine-3, PDB entry 4ew3",0.18 µM (active)
CS[C@@H](CCCC1C(=O)NC(N)NC1N)c1ccc(C(=O)N[C@@H](CCC(=O)O)C(=O)O)cc1 (stereo partly specified),Ki,"protein: Trifunctional purine biosynthetic protein adenosine-3, PDB entry 4ew2",0.21 µM (active)
NC(=O)[C@H]1CCCc2c1[nH]c1ccc(Cl)cc21,Ki,"protein: NAD-DEPENDENT PROTEIN DEACETYLASE SIRTUIN-3, MITOCHONDRIAL, PDB entry 4bvb",33.4 µM (active)
CC(C)N(C[C@H]1O[C@@H](n2cnc3c(N)ncnc32)[C@H](O)[C@@H]1O)C1CC(CCc2nc3ccc(C(C)(C)C)cc3[nH]2)C1 (stereo partly specified),Ki,"protein: Histone-lysine N-methyltransferase, H3 lysine-79 specific, PDB entry 4hra",8e-05 µM (active)
OC[C@H]1OCC[C@@H](O)[C@H]1O,Ki,"protein: GALACTOCEREBROSIDASE, PDB entry 4ccd",32 µM (active)
O=C(O)CCC(=O)O,Ki,"protein: Delta-1-pyrroline-5-carboxylate dehydrogenase, mitochondrial, PDB entry 4lh2",58000 µM (active)
N[C@@H](CCCNC(=O)C[P+](O)(O)O)C(=O)O,Ki,"protein: human ornithine transcarbamylase, PDB entry 1oth",0.1 µM (active)
OC[C@@H]1[C@@H](O)[C@H](O)[C@@H](O)[C@@H]1NCc1ccc(Br)cc1,Ki,"protein: strictosidine glucosidase, PDB entry 3zj8",127 µM (active)
N[C@@H](c1ccc(-n2cccn2)cc1)[P+](O)(O)O,Ki,"protein: M1 family aminopeptidase, PDB entry 4k5o",104 µM (active)
same,Ki,"protein: M17 leucyl aminopeptidase, PDB entry 4k3n",0.011 µM (active)
NC(N)Nc1ccc([C@H](N)[P+](O)(O)O)cc1,Ki,"protein: M1 family aminopeptidase, PDB entry 4k5n",127 µM (active)
NC(N)c1ccc([C@H](N)[P+](O)(O)O)cc1,Ki,"protein: M1 family aminopeptidase, PDB entry 4k5p",345 µM (active)
NC(N)Nc1ccc(C=O)cc1,Ki,"protein: Bovine beta trypsin, PDB entry 1gbt",10000 µM (active)
C=CCNC(=O)[C@@H](NC(=O)[C@@](O)(CCCN(Cc1ccc(-c2cccs2)cc1)NC(=O)[C@@H](NC(=O)OC)C(C)(C)C)Cc1ccc(CC=C)cc1)C(C)C,Ki,"protein: HIV-1 protease, PDB entry 4cpr",0.035 µM (active)
CCCNC(=O)[C@@H](NC(=O)[C@@](O)(CCCN(Cc1ccc(-c2ccncc2)cc1)NC(=O)[C@@H](NC(=O)OC)C(C)(C)C)Cc1ccc(CCC)cc1)C(C)C,Ki,"protein: HIV-1 protease, PDB entry 4cp7",0.0078 µM (active)
C=CCNC(=O)[C@@H](NC(=O)[C@@](O)(CCCN(Cc1ccc(-c2cccnc2)cc1)NC(=O)[C@@H](NC(=O)OC)C(C)(C)C)Cc1ccc(CC=C)cc1)C(C)C,Ki,"protein: HIV-1 protease, PDB entry 4cpq",0.018 µM (active)
C=CCNC(=O)[C@@H](NC(=O)[C@@](O)(CCCN(Cc1ccc(Br)cc1)NC(=O)[C@@H](NC(=O)OC)C(C)(C)C)Cc1ccccc1)C(C)(C)C,Ki,"protein: PROTEASE, PDB entry 3zps",0.005 µM (active)
CC1=C(C(=O)O)N[C@@H]([C@@H](C=O)NC(=O)Cc2cccs2)SC1,Ki,"protein: Carboxylesterases, PDB entry 4ivk",140 µM (active)
Cc1cc(C)nc(N)n1,Ki,"protein: PDE10A2, PDB entry 4llx",1300 µM (active)
CNc1nc2cc3nc[nH]c(=O)c3cc2[nH]1,Ki,"protein: Queuine tRNA-ribosyltransferase, PDB entry 3GEV",2.9 µM (active)
same,Ki,"protein: Queuine tRNA-ribosyltransferase, PDB entry 3V0Y",4.1 µM (active)
CC(C)[C@@H]1NC(=O)[C@H](CCC(=O)O)NC(=O)[C@H](Cc2ccc(O)cc2)NC(=O)[C@H](CCCNC(N)N)NC(=O)[C@H](CO)NC(=O)[C@@H](NC(=O)[C@H](C)N)CSCc2cc3cc(c2)CSC[C@H](NC(=O)[C@H](CC(=O)O)NC1=O)C(=O)N[C@@H](CCCNC(N)N)C(=O)NCC(=O)N[C@@H](CCCNC(N)N)C(=O)N[C@H](CO)C(=O)N[C@@H](CO)C(=O)N[C@@H](C)C(=O)N[C@H](C(=O)NCC(N)=O)CSC3,Ki,"protein: Urokinase-type plasminogen activator (C122A, N145Q mutation), PDB entry 4jk5",0.028 µM (active)
CC[C@H]1NC(=O)[C@H](CCCNC(N)N)NC(=O)CNC(=O)[C@H](CCCNC(N)N)NC(=O)[C@@H]2CSCc3cc(cc(c3)CSC[C@@H](C(=O)NCC(N)=O)NC(=O)[C@H](C)NC(=O)[C@H](CO)NC1=O)CSC[C@H](NC(=O)[C@H](C)N)C(=O)N[C@@H](CO)C(=O)N[C@@H](CCCNC(N)N)C(=O)N[C@@H](Cc1ccc(O)cc1)C(=O)N[C@@H](CCC(=O)O)C(=O)N[C@@H](C(C)C)C(=O)N[C@@H](CC(=O)O)C(=O)N2,Ki,"protein: Urokinase-type plasminogen activator (C299A, N322Q mutation), PDB entry 4jk6",0.064 µM (active)
NC1=NC2=NC[C@@H](CNc3ccc(C(=O)N[C@@H](CCC(=O)O)C(=O)O)cc3)N(C=O)C2C(=O)N1 (stereo partly specified),Ki,"protein: Serine hydroxymethyltransferase, putative SHMT, PDB entry 4oyt",1550 µM (active)
C[C@]12CC[C@@H](O)C[C@@H]1CC[C@@H]1[C@@H]2CC[C@]2(C)C=CC[C@@H]12,Ki,"protein: Mus musculus constitutive androstane receptor, PDB entry 1xnx",0.416 µM (active)
C[C@@H](NC(=O)CCCC[C@@H](N)C(=O)O)[C@H](O)C(F)(F)F,Ki,"protein: D-ALANYL-D-ALANINE CARBOXYPEPTIDASE, PDB entry 3zcz",0.17 µM (active)
Cc1cc(C)c(Nc2nc(Nc3ccc(C#N)cc3)nc(OCCCN3CCOCC3)n2)c(C)c1,Ki,"protein: HIV-1 reverse transcriptase, p66 subunit RT52A, PDB entry 4o44",0.014 µM (active)
CC(C)N1CCC(C(=O)Nc2c(OCCCO[C@@H]3O[C@H](CO)[C@@H](O)[C@H](O)[C@H]3O)cccc2OCc2cc(-c3ccc(Cl)s3)on2)CC1,Ki,"protein: Alpha Thrombin, hfIIa, PDB entry 4n3l",0.1 µM (active)
Nc1cc(Cl)nc(N)n1,Ki,"protein: PDE10A2, PDB entry 4ms0",410 µM (active)
CCCCCCCCOc1cccc(CSc2ccc(Br)cc2C(=O)O)c1,Ki,"protein: Dehydrosqualene synthase, PDB entry 3tfv",0.08 µM (active)
